Test results reported in the supplement of paper PMC10849652.
Targets with a hit are over-represented here; the source holds about 7,900 in all. About 0.6% of all pairs of compound and target were hits. Values without a mark were called inactive.

Legend:
Assay in all cases: log2 fold change, soluble protein after heating vs DMSO (PISA); higher = thermal stabilisation; K562 cells, 10 uM, 30 min; active = over 0.2 and 3.5 SD of the protein, either way, in both replicates (recomputed)
[1] = compound: CS(=O)(=O)c1ccc(-c2cnc(N)c(C(=O)Nc3ccccc3)n2)cc1
In short: (§1)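 K562 cells at 2×10^6 cells/mL were treated with 10 μM compound for 30 min. Aliquots were heated for 3 min across 48°C-58°C, pooled, and extracted in PBS with 0.5% NP-40 at 4°C; soluble protein was the supernatant after 21,000xg for 90 min. Soluble protein was quantified by TMTpro 16plex LC-MS/MS with channel sums equalised, and reported as log2 fold change in thermal stability against DMSO controls, with values from duplicates.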

crizotinib = compound: C[C@@H](Oc1cc(-c2cnn(C3CCNCC3)c2)cnc1N)c1c(Cl)ccc(F)c1Cl [crizotinib]
In short: as §1

[2] = compound: C[C@@H]1COCCN1C2=NC(=NC(=C2)C3(CC3)S(=O)(=O)C)C4=C5C=CNC5=CC=C4
In short: as §1

[3] = compound: C[C@H](C1=CC=C(C=C1)C(=O)NC2=C3C=CNC3=NC=C2)N
In short: as §1

duvelisib = compound: C[C@H](Nc1ncnc2nc[nH]c12)c1cc2cccc(Cl)c2c(=O)n1-c1ccccc1 [duvelisib]
In short: as §1

gandotinib = compound: Cc1cc(Nc2cc(CN3CCOCC3)c3nc(C)c(Cc4ccc(Cl)cc4F)n3n2)n[nH]1 [gandotinib]
In short: as §1

tozasertib = compound: Cc1cc(Nc2cc(N3CCN(C)CC3)nc(Sc3ccc(NC(=O)C4CC4)cc3)n2)n[nH]1 [tozasertib]
In short: as §1

[4] = compound: Cc1cc(SCc2sc(-c3ccc(C(F)(F)F)cc3)nc2C)ccc1OCC(=O)O
In short: as §1

doramapimod = compound: Cc1ccc(-n2nc(C(C)(C)C)cc2NC(=O)Nc2ccc(OCCN3CCOCC3)c3ccccc23)cc1 [doramapimod]
In short: as §1

ispinesib = compound: Cc1ccc(C(=O)N(CCCN)[C@@H](c2nc3cc(Cl)ccc3c(=O)n2Cc2ccccc2)C(C)C)cc1 [ispinesib]
In short: as §1

bafetinib = compound: Cc1ccc(NC(=O)c2ccc(CN3CC[C@H](N(C)C)C3)c(C(F)(F)F)c2)cc1Nc1nccc(-c2cncnc2)n1 [bafetinib]
In short: as §1

[5] = compound: Cc1cccc(CC(=O)N2CCc3c2ccc(-c2cn(C)c4ncnc(N)c24)c3F)n1
In short: as §1

nilotinib = compound: Cc1cn(-c2cc(NC(=O)c3ccc(C)c(Nc4nccc(-c5cccnc5)n4)c3)cc(C(F)(F)F)c2)cn1 [nilotinib]
In short: as §1

[6] = compound: Cc1nc(Nc2n[nH]c3c2CN(C(=O)N[C@H](CN(C)C)c2ccccc2)C3(C)C)c2sccc2n1
In short: as §1

dasatinib = compound: Cc1nc(Nc2ncc(C(=O)Nc3c(C)cccc3Cl)s2)cc(N2CCN(CCO)CC2)n1 [dasatinib]
In short: as §1

[7] = compound: Cc1ncc(-c2ccnc(Nc3ccc(S(C)(=O)=O)cc3)n2)n1C(C)C
In short: as §1

[8] = compound: Cn1cc(-c2ccc3c(c2)CCN3C(=O)Cc2cccc(C(F)(F)F)c2)c2c(N)ncnc21
In short: as §1

[9] = compound: Cn1cc(-c2ccc3nnc(C(F)(F)c4ccc5ncccc5c4)n3n2)cn1
In short: as §1

tipifarnib = compound: Cn1cncc1[C@@](N)(c1ccc(Cl)cc1)c1ccc2c(c1)c(-c1cccc(Cl)c1)cc(=O)n2C [tipifarnib]
In short: as §1

mubritinib = compound: FC(F)(F)c1ccc(/C=C/c2nc(COc3ccc(CCCCn4ccnn4)cc3)co2)cc1 [mubritinib]
In short: as §1

Chain of UniProt Q9BUB5 (Q9BUB5 whole entry, looked up): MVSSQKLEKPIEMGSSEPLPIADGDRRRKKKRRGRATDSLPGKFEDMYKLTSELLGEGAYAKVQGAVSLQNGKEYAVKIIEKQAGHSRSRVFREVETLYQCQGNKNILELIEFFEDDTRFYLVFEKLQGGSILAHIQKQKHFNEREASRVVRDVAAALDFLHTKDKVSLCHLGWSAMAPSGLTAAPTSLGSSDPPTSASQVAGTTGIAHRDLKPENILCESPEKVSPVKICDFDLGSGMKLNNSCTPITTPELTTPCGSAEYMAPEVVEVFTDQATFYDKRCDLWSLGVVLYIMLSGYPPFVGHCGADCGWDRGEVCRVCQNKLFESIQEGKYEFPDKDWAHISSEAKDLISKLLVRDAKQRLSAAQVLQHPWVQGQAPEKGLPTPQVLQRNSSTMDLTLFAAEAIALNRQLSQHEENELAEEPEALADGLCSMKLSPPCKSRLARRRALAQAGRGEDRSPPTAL
Chain of UniProt P20585 (P20585 whole entry, looked up): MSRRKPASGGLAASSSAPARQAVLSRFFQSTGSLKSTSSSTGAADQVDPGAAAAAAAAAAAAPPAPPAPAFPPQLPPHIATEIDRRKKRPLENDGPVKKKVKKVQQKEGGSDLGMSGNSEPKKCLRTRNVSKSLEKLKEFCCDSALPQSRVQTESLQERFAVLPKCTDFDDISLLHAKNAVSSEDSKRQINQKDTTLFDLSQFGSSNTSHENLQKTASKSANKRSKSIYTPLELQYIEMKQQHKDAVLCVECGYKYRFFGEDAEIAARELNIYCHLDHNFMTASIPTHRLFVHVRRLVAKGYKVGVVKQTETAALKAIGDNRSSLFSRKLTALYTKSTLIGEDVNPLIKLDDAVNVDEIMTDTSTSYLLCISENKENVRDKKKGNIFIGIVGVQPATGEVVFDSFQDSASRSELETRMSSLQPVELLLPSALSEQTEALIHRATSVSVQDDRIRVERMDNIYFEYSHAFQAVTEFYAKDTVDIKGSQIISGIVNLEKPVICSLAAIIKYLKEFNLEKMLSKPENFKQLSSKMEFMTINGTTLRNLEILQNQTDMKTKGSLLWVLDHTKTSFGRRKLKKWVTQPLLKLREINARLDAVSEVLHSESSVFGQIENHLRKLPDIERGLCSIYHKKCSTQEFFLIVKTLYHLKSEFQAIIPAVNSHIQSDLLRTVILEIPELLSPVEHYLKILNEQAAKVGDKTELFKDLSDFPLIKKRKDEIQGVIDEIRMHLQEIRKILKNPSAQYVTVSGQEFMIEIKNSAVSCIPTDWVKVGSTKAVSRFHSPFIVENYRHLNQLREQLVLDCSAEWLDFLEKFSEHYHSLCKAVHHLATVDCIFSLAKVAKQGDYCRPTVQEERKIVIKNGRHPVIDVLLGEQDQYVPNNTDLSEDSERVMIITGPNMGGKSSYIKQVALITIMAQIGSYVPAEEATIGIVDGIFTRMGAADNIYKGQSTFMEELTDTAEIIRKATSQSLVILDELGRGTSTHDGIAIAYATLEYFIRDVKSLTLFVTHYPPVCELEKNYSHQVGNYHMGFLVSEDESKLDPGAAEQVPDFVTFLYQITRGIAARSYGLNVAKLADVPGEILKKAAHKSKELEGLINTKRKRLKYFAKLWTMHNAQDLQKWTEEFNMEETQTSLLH
Chain of UniProt Q86WQ0 (Q86WQ0 whole entry, looked up): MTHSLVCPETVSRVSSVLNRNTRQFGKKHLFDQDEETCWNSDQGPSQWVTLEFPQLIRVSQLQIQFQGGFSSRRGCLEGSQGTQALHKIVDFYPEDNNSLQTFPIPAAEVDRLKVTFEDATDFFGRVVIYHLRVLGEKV
Chain of UniProt P35749 (P35749 whole entry, looked up): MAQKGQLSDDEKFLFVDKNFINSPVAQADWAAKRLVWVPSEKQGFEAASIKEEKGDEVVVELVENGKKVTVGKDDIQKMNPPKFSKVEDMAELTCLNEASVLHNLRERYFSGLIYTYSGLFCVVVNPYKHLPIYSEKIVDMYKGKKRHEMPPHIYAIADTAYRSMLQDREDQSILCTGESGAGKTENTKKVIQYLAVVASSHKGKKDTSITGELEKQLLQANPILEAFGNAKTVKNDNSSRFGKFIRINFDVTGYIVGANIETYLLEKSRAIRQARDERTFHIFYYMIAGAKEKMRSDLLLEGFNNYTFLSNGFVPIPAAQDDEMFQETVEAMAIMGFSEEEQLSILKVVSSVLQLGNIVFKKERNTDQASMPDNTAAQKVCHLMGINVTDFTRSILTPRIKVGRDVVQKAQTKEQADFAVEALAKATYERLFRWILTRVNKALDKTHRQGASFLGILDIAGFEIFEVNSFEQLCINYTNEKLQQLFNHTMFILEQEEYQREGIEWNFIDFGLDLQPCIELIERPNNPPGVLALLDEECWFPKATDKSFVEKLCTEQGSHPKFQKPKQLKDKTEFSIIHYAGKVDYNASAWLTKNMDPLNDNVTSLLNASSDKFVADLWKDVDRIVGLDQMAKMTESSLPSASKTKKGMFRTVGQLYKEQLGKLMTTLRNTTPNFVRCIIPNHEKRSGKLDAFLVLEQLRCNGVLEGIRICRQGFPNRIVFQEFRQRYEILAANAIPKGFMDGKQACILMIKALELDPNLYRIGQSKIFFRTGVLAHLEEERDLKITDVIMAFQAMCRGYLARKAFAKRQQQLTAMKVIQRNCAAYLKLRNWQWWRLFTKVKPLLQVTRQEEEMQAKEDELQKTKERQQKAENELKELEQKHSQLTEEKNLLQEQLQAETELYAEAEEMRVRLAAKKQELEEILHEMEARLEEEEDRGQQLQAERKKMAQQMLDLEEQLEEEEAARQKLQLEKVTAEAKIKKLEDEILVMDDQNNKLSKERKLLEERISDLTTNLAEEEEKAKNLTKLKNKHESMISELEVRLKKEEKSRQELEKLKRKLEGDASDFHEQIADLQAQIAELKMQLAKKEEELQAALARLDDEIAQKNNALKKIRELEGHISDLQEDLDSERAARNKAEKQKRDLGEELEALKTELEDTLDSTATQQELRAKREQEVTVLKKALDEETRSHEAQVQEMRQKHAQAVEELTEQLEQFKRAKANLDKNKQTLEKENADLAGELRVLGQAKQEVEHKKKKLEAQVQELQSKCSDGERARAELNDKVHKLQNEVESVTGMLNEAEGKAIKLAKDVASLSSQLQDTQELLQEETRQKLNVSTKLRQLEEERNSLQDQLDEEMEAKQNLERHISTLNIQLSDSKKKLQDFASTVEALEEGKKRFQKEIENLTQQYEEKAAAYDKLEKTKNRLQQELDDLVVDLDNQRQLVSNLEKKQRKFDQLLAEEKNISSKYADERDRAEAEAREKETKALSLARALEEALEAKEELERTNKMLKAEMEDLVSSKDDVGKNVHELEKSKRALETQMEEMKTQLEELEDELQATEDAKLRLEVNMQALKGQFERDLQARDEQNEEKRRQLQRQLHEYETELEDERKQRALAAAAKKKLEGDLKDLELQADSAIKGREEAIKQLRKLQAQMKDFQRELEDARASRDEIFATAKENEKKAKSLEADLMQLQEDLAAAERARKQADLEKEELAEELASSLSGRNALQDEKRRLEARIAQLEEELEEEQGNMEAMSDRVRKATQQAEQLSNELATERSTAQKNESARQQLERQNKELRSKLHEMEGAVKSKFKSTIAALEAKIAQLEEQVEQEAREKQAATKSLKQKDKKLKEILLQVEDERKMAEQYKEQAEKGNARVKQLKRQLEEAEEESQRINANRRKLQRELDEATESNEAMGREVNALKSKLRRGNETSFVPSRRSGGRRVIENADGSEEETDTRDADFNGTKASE
Chain of UniProt O60551 (O60551 whole entry, looked up): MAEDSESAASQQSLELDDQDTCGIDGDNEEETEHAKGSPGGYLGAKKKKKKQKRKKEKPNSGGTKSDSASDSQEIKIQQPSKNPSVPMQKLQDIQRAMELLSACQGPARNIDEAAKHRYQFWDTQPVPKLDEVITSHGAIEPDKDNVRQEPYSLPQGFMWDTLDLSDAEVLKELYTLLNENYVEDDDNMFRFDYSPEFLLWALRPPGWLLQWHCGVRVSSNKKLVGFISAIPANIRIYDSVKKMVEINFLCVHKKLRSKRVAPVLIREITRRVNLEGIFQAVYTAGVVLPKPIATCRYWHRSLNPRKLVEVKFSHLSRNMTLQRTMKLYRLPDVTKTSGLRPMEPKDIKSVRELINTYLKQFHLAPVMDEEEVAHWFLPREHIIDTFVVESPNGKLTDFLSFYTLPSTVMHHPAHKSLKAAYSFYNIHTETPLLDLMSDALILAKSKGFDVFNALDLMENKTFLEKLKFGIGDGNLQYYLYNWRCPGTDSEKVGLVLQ
Chain of UniProt Q7L1V2 (Q7L1V2 whole entry, looked up): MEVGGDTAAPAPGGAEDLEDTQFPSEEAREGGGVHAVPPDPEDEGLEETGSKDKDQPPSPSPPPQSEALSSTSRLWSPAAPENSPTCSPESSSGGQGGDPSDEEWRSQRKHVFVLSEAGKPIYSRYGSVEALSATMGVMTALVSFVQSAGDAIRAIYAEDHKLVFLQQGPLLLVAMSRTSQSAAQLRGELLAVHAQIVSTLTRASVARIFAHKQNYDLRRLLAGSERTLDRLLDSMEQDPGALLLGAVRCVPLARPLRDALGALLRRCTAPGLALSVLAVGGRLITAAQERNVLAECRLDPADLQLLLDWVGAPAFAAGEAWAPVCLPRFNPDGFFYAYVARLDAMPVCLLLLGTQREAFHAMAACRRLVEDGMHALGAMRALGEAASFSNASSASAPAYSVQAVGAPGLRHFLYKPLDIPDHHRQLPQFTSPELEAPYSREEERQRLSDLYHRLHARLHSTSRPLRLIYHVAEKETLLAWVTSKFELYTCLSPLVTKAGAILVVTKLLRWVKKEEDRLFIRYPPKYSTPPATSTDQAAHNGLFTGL
Chain of UniProt Q9BWT6 (Q9BWT6 whole entry, looked up): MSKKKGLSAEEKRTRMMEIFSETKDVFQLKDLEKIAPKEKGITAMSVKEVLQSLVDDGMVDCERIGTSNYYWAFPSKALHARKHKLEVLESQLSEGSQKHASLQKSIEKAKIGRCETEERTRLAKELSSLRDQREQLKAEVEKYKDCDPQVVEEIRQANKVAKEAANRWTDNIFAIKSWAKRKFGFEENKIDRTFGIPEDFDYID

Target	log2 fold change [1]	log2 fold change (crizotinib)	log2 fold change [2]	log2 fold change [3]	log2 fold change (duvelisib)	log2 fold change (gandotinib)	log2 fold change (tozasertib)	log2 fold change [4]	log2 fold change (doramapimod)	log2 fold change (ispinesib)	log2 fold change (bafetinib)	log2 fold change [5]	log2 fold change (nilotinib)	log2 fold change [6]	log2 fold change (dasatinib)	log2 fold change [7]	log2 fold change [8]	log2 fold change [9]	log2 fold change (tipifarnib)	log2 fold change (mubritinib)
OXSM (UniProt Q9NWU1)	0.016	0.053	0.036	-0.07	-0.024	-0.054	0.011	-0.002	-0.055	0.077	-0.063	-0.034	0.029	-0.002	0.031	-0.015	0.029	0.021	-0.009	0.023
PACS1 (UniProt Q6VY07)	0.013	-0.053	0.051	-0.015	0.033	-0.018	0	-0.014	0.06	0.042	0.008	0.02	0.051	0.038	0.018	-0.018	-0.006	-0.098	-0.002	-0.021
MRPS35 (UniProt P82673)	0.004	-0.043	0.016	0.166	0.016	-0.039	0.032	0.101	0.005	-0.277 (active)	0.038	0.115	-0.134	0.088	-0.004	-0.071	-0.039	0.017	0.024	0.091
NMT2 (UniProt O60551)	0.043	-0.187	0.059	0.018	0.038	0.013	0.042	0.023	-0.013	-0.167	0.021	0.047	0.018	0.083	-0.088	-0.031	-0.003	0.03	-0.015	0.041
NRF1 isoform 4 (UniProt Q16656)	0.03	0.071	0.275	-0.107	0.053	-0.125	0.074	0.017	-0.003	-0.004	-0.057	0.023	-0.099	-0.152	-0.123	-0.042	0.054	-0.096	0.022	0.035
NR2C2AP isoform 2 (UniProt Q86WQ0)	0.085	0.011	0.138	0.025	0.044	-0.035	0.08	0.01	-0.17	0.285 (active)	0.037	0.03	-0.072	0.003	-0.095	-0.008	0.028	-0.016	0.007	0.072
MYH11 isoform 2 (UniProt P35749)	-0.026	-0.025	0.01	-0.078	0	0.014	-0.032	0.009	0.057	-0.012	-0.055	-0.016	0.05	0.014	-0.027	-0.025	0.039	-0.001	0.005	0.007
MSH3 (UniProt P20585)	-0.029	0.045	-0.031	0.047	0.07	-0.096	-0.003	0.024	0.035	0.088	-0.012	0.051	-0.046	-0.014	-0.038	0.052	-0.032	0.009	-0.029	0.167
NDUFB7 (UniProt P17568)	0.004	0.001	0.03	-0.094	0.006	-0.02	-0.018	-0.041	0.021	0.015	0	0.164	-0.029	0.057	0.022	-0.053	0.043	0.01	-0.029	-0.007
MRPS31 (UniProt Q92665)	0.063	0.024	0.027	0.199	0.005	0.121	-0.015	0.073	0	-0.28 (active)	0.066	0.042	-0.041	0.093	-0.012	0.065	0.078	0.027	-0.002	0.138
MKNK1 (UniProt Q9BUB5)	0.038	-0.082	-0.039	0.31 (active)	0.031	0.038	0.085	0.057	0.054	-0.03	0.088	0.057	0	0.059	-0.115	-0.04	0.117	-0.183	-0.101	0.03
MND1 (UniProt Q9BWT6)	0	-0.217	0.005	0.018	0.016	-0.076	-0.152	-0.024	0.009	-0.184	-0.168	0.042	0.032	0.003	-0.037	-0.015	-0.056	-0.132	0.04	0.043
MRPL47 (UniProt Q9HD33)	0.039	0.019	-0.087	0.261	-0.076	0.625 (active)	0.033	0.095	0.11	-0.237	0.264	-0.263	-0.124	0.118	0.016	0.073	-0.174	-0.085	0.103	-0.029
MRPL34 (UniProt Q9BQ48)	-0.004	-0.045	0.077	0.179	-0.079	0.164	-0.002	0.051	0.152	-0.284	0.176	0.035	-0.083	0.248	0.065	-0.064	-0.142	-0.048	0.058	0.032
MON1B (UniProt Q7L1V2)	0.006	-0.342 (active)	0.069	-0.001	-0.02	-0.106	-0.018	0.005	0.022	-0.102	-0.071	0.004	0.025	0.015	-0.099	-0.048	0.038	0.012	-0.011	0.065
MRPS12 (UniProt O15235)	0.046	-0.075	0.015	0.311	-0.058	0.063	0.011	0.022	0.003	-0.65 (active)	0.269	0.146	-0.161	0.073	0.062	-0.024	-0.045	0.111	-0.082	0.143
